# About 4,000 (25%) of roughly 16,000 compounds were called active. Not shown: some 26% with an inconclusive outcome. Only a sample is shown. Unmarked numbers belong to inactive results. The call rests on the fitted dose curve; in most records, active means well fitted curve in the direction sought with a large enough effect; inconclusive means small, poorly fitted or top-dose-only effect, or effect the other way; inactive means no such curve, though single readings can be large or run the other way.
# Target: Cytochrome P450 2C9 (Homo sapiens) (UniProt P11712)
# Sequence (P11712 whole entry, looked up): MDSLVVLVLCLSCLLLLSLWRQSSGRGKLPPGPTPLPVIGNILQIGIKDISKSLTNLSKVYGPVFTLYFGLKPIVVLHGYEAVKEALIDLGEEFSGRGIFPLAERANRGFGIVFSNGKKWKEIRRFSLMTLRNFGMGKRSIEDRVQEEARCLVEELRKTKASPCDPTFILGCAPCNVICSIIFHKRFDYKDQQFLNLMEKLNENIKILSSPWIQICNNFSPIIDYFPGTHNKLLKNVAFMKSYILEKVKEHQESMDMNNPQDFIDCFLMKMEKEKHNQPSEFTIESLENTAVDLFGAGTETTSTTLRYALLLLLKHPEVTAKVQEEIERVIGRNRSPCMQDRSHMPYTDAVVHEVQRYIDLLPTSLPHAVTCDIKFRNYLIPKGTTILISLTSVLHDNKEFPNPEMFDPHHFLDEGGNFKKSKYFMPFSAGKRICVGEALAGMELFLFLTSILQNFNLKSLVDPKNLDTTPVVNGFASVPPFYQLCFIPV
# Test: Cytochrome panel assay with activity outcomes
# Conditions: recombinant CYP, pro-luciferin dealkylation, luminescence, p450-cyp2c9; series mostly up to 57.1 µM; activity, negative = inhibition: at the top concentration
# On the % scale 0 is the no-effect control and ±100 the full control effect.
Compound,"activity, negative = inhibition",AC50
Cc1nc2cnc(N(C)C)nc2n(Cc2cccs2)c1=O,-0.28%,–
CCN1C(=O)[C@H]2[C@H]3[C@H](O)[C@H](O)C/C(=N/OCC(C)C)[C@@H]3CC[C@@H]2C1=O,28.3% [at 11.4 µM],–
Clc1ccccc1-c1nc(-n2ccnc2)c2ccccc2n1,-16.4% [at 2.29 µM],–
COc1ccccc1CNc1ccnc(-c2ccc(C(=O)N(C)C)cc2)n1,-10.3% [at 2.29 µM],–
COC(=O)[C@@]1(Cc2ccc(F)cc2)[C@H]2c3cc(C(=O)N4CCCC4)n(CCc4c[nH]c5ccccc45)c3C[C@H]2CN1C(=O)c1ccccc1,–,2.51 µM (active)
CC(=O)N1CCN(c2nc(C)nc3sc4c(c23)CCC(C)C4)CC1 (configuration not stated),–,14.1 µM (active)
CC1(C)Cc2ccccc2C(NNC(=O)c2ccncc2)=N1,-14.2%,–
CC(C)(C)N(NC(=O)c1ccccc1)C(=O)c1cccc(C(=O)N(NC(=O)c2ccccc2)C(C)(C)C)c1,–,15.8 µM (active)
Cc1cccc(N(CC(=O)NC2CCCC2)C(=O)c2cc3cc4cccc(C)c4nc3s2)c1C,–,0.794 µM (active)
O=C1c2ccccc2N[C@H](c2cc(Cl)cc(Cl)c2O)N1CCc1ccccn1,–,3.16 µM (active)
O=c1c(-c2ccc(F)cc2)nc2cnc(Nc3ccccc3)nc2n1Cc1cccs1,-6.62%,–
Cc1noc(C)c1C(=O)N1CCC2(CCN(C(=O)Nc3ccccc3)CC2)CC1,–,inactive
CCOc1cc(NC(=O)c2ccccc2[N+](=O)[O-])c(OCC)cc1NC(=O)CC(C)C,14.7%,–
O=C(Nc1cccc(NC(=O)c2ccccc2[N+](=O)[O-])n1)c1ccccc1[N+](=O)[O-],–,0.794 µM (active)
CCN(CC)CCN1c2ccccc2Sc2ccc3ccccc3c21,0.978% [at 11.4 µM],–
COc1cccc(CNc2ccc3nc(-c4ccc(N)cc4)c(OC)n3n2)c1,-6.12%,–
COc1ccc2[nH]cc(CCNc3ccnc(-c4ccc(C(=O)N(C)C)cc4)n3)c2c1,-14% [at 2.29 µM],–
CN(C)S(=O)(=O)c1nc(Cl)c2[nH]cnc2n1,1.52% [at 11.4 µM],–
Cc1c(Br)c([N+](=O)[O-])nn1CC(=O)NCc1ccccn1,-8.45%,–
Cc1cc(-c2cc(-c3ccc(Cl)cc3)nc(N)c2C#N)co1,–,11.2 µM (active)
Cn1c(N)c(N=Nc2ccc(S(N)(=O)=O)cc2)c(=O)n(C)c1=O,5.29% [at 11.4 µM],–
COc1ccc(C(=O)CCN(C)C)c2ccccc12,–,3.98 µM (active)
COC(=O)c1sc2ncccc2c1OCc1c(Cl)cccc1Cl,–,1.78 µM (active)
NCCc1ccn[nH]1,9.32% [at 25.6 µM],–
COCC(=O)Nc1c(I)c(C(=O)NC[C@@H](O)CO)c(I)c(C(=O)N(C)C[C@@H](O)CO)c1I,-13.9% [at 25.6 µM],–
Cc1ccccc1-c1nc(N(C)Cc2ccco2)c2ccccc2n1,-11% [at 2.29 µM],–

Compound,"activity, negative = inhibition",AC50
CN(Cc1ccco1)c1cc(-c2ccc3c(c2)OCO3)ncn1,-13% [at 2.29 µM],–
COc1cccc(Cn2c(NCc3cccnc3)nc3c2c(=O)n(C)c(=O)n3C)c1,–,6.31 µM (active)
Cc1cc([C@](C)(N)C(=O)O)ccc1P(=O)(O)O,-9.49%,–
O=C(NCc1ccco1)c1ccc2c(=O)n(-c3ccccc3)c(=S)[nH]c2c1,9.67%,–
Cc1cc(C2(c3cc(C)c(O)c(C(=O)O)c3)OS(=O)(=O)c3ccccc32)cc(C(=O)O)c1O,14.9% [at 11.4 µM],–
COCCNC(=O)c1onc(CSc2ccccc2F)c1C(=O)O,–,15.8 µM (active)
N#Cc1c(N2CCN(C(=O)c3ccccc3Cl)CC2)nc(-c2ccccc2)c2c1CCCC2,–,2.51 µM (active)
CCOC(=O)N/N=C1/C[C@@H](O)[C@@H](O)[C@@H]2[C@@H]3C(=O)N([C@@H](C)c4ccccc4)C(=O)[C@H]3CC[C@H]12,27.2% [at 11.4 µM],–
CN(C)C(=O)c1ccc(-c2cncnc2NCc2cccnc2)cc1,8.29% [at 2.29 µM],–
CS(=O)(=O)N1CCC2(CC1)CN(c1ccncc1)C2,–,15.8 µM (active)
C[C@H](N[C@@H](C)COc1ccccc1)[C@H](O)c1ccc(O)cc1,-13.1% [at 25.6 µM],–
C/C(CCN1CCCc2nc(C)c(C)cc21)=N\O[C@@H](C)CN1CCCCc2nc(C)c(C)cc21,-3.15% [at 11.4 µM],–
CCCCCC(=O)Nc1cccc(-c2nc3ncccc3o2)c1,–,17.8 µM (active)
O=C(O)CC[P+](c1ccccc1)(c1ccccc1)c1ccccc1,8.46% [at 11.4 µM],–
CC(C)CC(c1nnnn1C(C)C)N1CCN(c2ccccc2)CC1 (configuration not stated),–,2 µM (active)
CCNc1ncc2nc(-c3ccc(F)cc3)c(=O)n(-c3ccccc3)c2n1,14%,–
Cc1ccc(C(=O)COC(=O)CNC(=O)Cc2ccccc2)cc1[N+](=O)[O-],–,14.1 µM (active)
CCCN1C(=O)/C(=C/c2ccc(C)s2)SC1=Nc1ccc(OC)cc1,–,7.94 µM (active)
CC(=O)Nc1ccc(-c2cc(-c3ccc(NC(C)=O)cc3)nc(-c3ccccc3)n2)cc1,–,inactive
Cc1ccc(S(=O)(=O)Oc2cc(N)c3c(n2)CCC3)cc1,20.5% [at 11.4 µM],–
Cc1cccc(NC(=S)NNC(=O)CCn2cc(C)cn2)c1,-7.75%,–
Cn1c(SC2CCCCC2=O)nnc1-c1ccncc1 (configuration not stated),–,inactive
O=C(Nc1ccc2nc(SCc3ccc(Cl)cc3)sc2c1)c1ccccc1C(=O)N1CCOCC1,-9.43%,–
CC(C)(C)C(=O)[C@H]([C@@H](c1ccccc1)N1CCOCC1)N1CCOCC1,3.46% [at 11.4 µM],–
CC(C)NC[C@@H](O)COc1ccccc1-n1cccc1,6.41%,–
CCOC(=O)n1c(=O)n(Cc2c(Cl)cccc2Cl)c2ccccc21,–,3.98 µM (active)

# Source: PubChem BioAssay AID1851 (National Center for Advancing Translational Sciences (NCATS), 2009)
